According to publication PMC7862700, “An all-to-all approach to the identification of sequence-specific readers for epigenetic DNA modifications on cytosine”:

Experiments:
Experiment in all cases: DAPPL (digital affinity profiling via proximity ligation, sequencing); 10 mM Tris-HCl pH 7.5, 50 mM NaCl, 1 mM DTT, 4% glycerol, room temperature, 30 min; GST-TFs on glutathione beads, 16-mer random dsDNA library, 0.1% formaldehyde crosslink after washing; high values mean tight binding
[1] = biological target: T1, FLI1 (Homo sapiens, UniProt Q01543 1-452); settings: protein: recombinant; tags: N-terminal GST; dsDNA, one strand shown
T1 sequence: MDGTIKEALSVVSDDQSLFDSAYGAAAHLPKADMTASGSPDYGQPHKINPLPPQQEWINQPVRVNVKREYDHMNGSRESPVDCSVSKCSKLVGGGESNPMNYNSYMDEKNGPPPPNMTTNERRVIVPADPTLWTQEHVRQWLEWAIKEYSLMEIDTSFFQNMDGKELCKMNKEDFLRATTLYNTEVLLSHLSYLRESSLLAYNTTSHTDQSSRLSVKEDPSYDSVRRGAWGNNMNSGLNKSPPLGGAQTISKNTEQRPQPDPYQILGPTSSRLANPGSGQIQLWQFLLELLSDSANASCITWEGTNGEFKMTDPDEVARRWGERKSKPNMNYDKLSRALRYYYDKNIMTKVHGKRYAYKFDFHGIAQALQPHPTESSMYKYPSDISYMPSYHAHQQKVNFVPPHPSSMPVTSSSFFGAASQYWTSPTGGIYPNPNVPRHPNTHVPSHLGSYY
How it was run: (§1)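 Pools of DNA-barcoded human transcription factors, expressed in yeast as GST fusions on glutathione beads and combined with a tag-only sample, were incubated with 200 nmole of a 16-mer random double-stranded DNA library. Incubation took 30 min at room temperature in Tris/NaCl/DTT/glycerol buffer and was followed by washing, 0.1% formaldehyde crosslinking, proximity ligation (BsaI/T4 ligase, 1 h, 37 °C), PCR amplification and sequencing on an Illumina NextSeq500. Binding signal is the ratio of a hexamer's read frequency for a factor to its frequency for the tag-only sample.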

[2] = biological target: T2, ELK1 (Homo sapiens, UniProt P19419 1-428); settings: protein: recombinant; tags: N-terminal GST; dsDNA, one strand shown
T2 sequence: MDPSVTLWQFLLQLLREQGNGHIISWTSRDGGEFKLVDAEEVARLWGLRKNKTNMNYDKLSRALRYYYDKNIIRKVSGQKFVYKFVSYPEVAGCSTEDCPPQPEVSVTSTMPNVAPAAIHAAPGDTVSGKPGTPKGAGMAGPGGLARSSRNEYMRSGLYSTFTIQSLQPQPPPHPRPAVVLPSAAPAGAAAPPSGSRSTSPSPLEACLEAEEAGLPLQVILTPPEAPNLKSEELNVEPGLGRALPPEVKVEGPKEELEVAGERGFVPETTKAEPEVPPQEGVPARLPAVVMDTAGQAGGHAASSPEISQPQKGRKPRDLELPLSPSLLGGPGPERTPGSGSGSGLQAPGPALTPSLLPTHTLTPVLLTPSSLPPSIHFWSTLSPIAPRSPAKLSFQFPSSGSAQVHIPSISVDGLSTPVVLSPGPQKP
How it was run: as §1

[3] = biological target: T3, GABPA (Homo sapiens, UniProt Q06546 1-454); settings: protein: recombinant; tags: N-terminal GST; dsDNA, one strand shown
T3 sequence: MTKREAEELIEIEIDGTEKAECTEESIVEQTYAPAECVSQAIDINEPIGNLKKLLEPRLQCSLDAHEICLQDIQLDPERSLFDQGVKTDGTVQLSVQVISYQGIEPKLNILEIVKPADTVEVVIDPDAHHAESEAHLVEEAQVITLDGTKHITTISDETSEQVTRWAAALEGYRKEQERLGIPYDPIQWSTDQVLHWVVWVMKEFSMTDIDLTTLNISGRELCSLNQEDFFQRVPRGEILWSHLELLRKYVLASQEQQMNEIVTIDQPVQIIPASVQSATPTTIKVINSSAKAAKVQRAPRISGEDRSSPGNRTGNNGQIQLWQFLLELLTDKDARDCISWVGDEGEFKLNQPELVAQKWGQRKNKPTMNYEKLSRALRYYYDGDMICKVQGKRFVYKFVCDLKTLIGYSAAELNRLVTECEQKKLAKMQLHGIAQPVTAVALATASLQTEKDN
How it was run: as §1

[4] = biological target: T4, ERG (Homo sapiens, UniProt P11308 1-479); settings: protein: recombinant; tags: N-terminal GST; dsDNA, one strand shown
T4 sequence: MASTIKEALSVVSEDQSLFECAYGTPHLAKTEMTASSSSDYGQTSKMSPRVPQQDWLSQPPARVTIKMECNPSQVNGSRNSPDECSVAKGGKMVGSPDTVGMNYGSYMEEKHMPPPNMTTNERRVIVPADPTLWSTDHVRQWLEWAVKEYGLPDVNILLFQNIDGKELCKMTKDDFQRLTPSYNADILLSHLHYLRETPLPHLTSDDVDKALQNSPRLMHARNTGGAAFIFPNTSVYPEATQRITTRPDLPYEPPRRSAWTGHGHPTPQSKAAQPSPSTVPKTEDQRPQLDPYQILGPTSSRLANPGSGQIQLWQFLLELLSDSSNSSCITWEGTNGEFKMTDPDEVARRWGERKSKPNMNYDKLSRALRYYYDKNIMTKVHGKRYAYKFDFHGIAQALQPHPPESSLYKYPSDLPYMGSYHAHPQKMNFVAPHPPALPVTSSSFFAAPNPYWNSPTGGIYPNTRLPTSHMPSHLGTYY
How it was run: as §1

[5] = biological target: ELF1 (Homo sapiens, UniProt P32519 1-619); settings: protein: recombinant; tags: N-terminal GST; dsDNA, one strand shown
How it was run: as §1

[6] = biological target: T5, EHF (Homo sapiens, UniProt Q9NZC4 1-300); settings: protein: recombinant; tags: N-terminal GST; dsDNA, one strand shown
T5 sequence: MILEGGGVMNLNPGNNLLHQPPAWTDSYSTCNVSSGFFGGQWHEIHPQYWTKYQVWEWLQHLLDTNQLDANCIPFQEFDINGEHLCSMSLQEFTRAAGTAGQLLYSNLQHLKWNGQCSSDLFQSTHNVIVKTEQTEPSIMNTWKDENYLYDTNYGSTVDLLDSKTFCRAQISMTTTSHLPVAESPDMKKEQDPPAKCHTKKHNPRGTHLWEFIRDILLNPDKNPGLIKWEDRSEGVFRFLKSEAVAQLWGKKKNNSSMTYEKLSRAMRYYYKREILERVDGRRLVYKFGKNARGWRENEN
How it was run: as §1

[7] = biological target: SPI1 (Homo sapiens, UniProt P17947 1-270); settings: protein: recombinant; tags: N-terminal GST; dsDNA, one strand shown
How it was run: as §1

[8] = biological target: SPIB (Homo sapiens, UniProt Q01892 1-262); settings: protein: recombinant; tags: N-terminal GST; dsDNA, one strand shown
How it was run: as §1

[9] = biological target: T6, ELK3 (Homo sapiens, UniProt P41970 1-407); settings: protein: recombinant; tags: N-terminal GST; dsDNA, one strand shown
T6 sequence: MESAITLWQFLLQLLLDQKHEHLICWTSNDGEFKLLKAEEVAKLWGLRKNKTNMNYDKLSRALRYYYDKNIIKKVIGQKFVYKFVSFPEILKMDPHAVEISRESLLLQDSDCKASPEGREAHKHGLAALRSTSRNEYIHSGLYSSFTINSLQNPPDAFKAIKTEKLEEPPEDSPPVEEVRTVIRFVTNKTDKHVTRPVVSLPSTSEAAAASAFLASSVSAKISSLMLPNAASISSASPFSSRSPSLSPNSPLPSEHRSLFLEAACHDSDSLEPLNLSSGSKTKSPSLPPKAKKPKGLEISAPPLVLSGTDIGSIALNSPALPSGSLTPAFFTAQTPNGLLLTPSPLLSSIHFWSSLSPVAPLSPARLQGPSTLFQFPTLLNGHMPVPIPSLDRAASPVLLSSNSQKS
How it was run: as §1

[10] = biological target: T7, FEV (Homo sapiens, UniProt Q99581 1-238); settings: protein: recombinant; tags: N-terminal GST; dsDNA, one strand shown
T7 sequence: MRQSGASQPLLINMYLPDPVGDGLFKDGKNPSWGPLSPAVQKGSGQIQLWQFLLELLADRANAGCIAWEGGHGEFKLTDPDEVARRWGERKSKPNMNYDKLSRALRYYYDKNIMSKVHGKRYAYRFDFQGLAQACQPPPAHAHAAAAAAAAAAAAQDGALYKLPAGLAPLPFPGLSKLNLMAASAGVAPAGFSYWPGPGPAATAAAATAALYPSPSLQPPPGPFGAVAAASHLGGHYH
How it was run: as §1

[11] = biological target: ETV5 (Homo sapiens, UniProt P41161 1-510); settings: protein: recombinant; tags: N-terminal GST; dsDNA, one strand shown
How it was run: as §1

[12] = biological target: HSF1 (Homo sapiens, UniProt Q00613 1-529); settings: protein: recombinant; tags: N-terminal GST; chain copies: 3; dsDNA, one strand shown
How it was run: as §1

[13] = biological target: T8, SPIC (Homo sapiens, UniProt Q8N5J4 1-248); settings: protein: recombinant; tags: N-terminal GST; dsDNA, one strand shown
T8 sequence: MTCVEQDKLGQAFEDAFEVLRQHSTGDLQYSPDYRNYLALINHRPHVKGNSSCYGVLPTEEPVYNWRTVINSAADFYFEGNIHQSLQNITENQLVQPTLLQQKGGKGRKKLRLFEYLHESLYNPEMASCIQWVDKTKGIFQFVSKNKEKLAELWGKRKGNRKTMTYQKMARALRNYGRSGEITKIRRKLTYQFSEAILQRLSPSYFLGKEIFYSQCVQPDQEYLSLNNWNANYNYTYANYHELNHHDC
How it was run: as §1

[14] = biological target: ELF4 (Homo sapiens, UniProt Q99607 1-663); settings: protein: recombinant; tags: N-terminal GST; dsDNA, one strand shown
How it was run: as §1

[15] = biological target: T9, ELK4 (Homo sapiens, UniProt P28324-2 1-405); settings: protein: recombinant; tags: N-terminal GST; dsDNA, one strand shown
T9 sequence: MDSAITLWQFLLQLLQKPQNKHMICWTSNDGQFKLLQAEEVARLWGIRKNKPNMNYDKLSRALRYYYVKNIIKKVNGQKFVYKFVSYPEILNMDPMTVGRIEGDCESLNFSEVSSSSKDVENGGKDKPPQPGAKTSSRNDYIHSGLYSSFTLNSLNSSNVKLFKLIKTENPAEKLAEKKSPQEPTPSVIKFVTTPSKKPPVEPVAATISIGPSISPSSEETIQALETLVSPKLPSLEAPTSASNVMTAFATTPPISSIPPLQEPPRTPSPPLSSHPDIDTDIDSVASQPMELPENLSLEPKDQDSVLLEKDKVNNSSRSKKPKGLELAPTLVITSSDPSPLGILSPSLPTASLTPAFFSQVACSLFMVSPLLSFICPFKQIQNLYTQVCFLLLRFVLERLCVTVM
How it was run: as §1

[16] = biological target: T10, ETV2 (Homo sapiens, UniProt O00321 1-342); settings: protein: recombinant; tags: N-terminal GST; dsDNA, one strand shown
T10 sequence: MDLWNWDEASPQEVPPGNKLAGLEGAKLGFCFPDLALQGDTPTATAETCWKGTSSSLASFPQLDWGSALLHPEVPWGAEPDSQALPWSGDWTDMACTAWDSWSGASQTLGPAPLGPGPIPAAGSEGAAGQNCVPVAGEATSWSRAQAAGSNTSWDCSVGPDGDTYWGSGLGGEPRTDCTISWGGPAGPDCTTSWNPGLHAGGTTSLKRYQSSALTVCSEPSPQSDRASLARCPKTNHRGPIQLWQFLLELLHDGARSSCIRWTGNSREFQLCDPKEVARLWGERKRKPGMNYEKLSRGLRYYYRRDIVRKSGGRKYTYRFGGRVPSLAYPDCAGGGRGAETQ
How it was run: as §1

[17] = biological target: T11, ELF3 (Homo sapiens, UniProt P78545 1-371); settings: protein: recombinant; tags: N-terminal GST; dsDNA, one strand shown
T11 sequence: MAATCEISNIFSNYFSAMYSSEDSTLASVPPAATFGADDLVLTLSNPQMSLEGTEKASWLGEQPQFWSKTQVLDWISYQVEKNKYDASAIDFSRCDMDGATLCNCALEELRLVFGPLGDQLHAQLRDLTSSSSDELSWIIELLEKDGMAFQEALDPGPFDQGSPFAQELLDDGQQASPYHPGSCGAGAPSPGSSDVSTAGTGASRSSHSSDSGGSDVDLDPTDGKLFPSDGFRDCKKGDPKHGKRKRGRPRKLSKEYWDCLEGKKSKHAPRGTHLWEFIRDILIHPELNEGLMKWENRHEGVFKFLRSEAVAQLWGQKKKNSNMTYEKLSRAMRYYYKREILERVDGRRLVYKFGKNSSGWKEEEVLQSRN
How it was run: as §1

[18] = biological target: CRX (Homo sapiens, UniProt O43186 1-299); settings: protein: recombinant; tags: N-terminal GST; dsDNA, one strand shown
How it was run: as §1

[19] = biological target: ETV1 (Homo sapiens, UniProt P50549 1-477); settings: protein: recombinant; tags: N-terminal GST; dsDNA, one strand shown
How it was run: as §1

Chain of CRX (O43186 whole entry): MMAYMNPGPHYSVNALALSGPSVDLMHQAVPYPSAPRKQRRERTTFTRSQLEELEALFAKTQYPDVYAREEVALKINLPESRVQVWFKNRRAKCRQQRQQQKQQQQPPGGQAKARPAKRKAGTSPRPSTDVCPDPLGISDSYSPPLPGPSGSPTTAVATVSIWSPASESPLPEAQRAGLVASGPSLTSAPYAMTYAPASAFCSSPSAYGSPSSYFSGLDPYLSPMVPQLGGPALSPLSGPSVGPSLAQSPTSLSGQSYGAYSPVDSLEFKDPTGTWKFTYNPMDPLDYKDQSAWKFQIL
Chain of SPIB (Q01892 whole entry): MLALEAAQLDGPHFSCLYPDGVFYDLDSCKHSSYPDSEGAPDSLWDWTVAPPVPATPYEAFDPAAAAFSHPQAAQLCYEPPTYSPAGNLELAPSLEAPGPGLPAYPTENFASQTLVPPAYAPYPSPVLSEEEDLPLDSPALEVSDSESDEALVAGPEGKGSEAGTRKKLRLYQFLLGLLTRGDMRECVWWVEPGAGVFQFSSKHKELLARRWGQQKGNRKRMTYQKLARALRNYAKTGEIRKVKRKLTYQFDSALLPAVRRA
Chain of HSF1 (Q00613 whole entry): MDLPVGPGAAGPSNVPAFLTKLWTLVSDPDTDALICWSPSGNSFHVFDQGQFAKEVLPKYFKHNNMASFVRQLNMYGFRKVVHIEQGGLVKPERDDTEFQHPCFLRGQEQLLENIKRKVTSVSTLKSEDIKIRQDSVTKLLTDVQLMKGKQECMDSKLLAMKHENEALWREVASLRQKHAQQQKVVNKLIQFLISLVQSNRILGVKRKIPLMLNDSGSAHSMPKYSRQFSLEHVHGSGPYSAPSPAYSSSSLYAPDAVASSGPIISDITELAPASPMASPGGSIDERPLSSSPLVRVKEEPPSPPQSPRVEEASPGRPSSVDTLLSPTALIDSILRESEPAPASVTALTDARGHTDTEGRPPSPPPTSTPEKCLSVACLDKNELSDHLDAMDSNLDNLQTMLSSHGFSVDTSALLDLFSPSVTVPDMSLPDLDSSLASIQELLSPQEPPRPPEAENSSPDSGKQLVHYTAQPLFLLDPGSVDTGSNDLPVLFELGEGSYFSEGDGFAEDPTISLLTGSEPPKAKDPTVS
Chain of ELF4 (Q99607 whole entry): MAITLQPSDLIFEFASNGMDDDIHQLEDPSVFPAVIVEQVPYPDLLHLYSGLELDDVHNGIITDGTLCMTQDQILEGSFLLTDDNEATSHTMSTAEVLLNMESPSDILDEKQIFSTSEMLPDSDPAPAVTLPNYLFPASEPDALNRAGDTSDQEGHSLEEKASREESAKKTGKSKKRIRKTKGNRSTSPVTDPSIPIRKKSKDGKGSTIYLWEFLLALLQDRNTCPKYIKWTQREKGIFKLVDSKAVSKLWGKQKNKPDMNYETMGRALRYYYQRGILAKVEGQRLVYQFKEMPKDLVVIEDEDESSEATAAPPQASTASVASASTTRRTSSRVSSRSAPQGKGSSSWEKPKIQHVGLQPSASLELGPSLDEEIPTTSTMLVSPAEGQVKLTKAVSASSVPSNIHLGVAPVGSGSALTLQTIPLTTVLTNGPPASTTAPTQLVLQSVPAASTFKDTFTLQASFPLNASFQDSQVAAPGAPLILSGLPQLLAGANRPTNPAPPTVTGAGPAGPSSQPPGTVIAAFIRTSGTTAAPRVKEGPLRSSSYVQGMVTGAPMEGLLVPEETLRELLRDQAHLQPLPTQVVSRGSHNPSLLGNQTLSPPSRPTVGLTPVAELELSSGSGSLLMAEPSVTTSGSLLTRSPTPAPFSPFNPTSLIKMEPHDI
Chain of ETV5 (P41161 whole entry): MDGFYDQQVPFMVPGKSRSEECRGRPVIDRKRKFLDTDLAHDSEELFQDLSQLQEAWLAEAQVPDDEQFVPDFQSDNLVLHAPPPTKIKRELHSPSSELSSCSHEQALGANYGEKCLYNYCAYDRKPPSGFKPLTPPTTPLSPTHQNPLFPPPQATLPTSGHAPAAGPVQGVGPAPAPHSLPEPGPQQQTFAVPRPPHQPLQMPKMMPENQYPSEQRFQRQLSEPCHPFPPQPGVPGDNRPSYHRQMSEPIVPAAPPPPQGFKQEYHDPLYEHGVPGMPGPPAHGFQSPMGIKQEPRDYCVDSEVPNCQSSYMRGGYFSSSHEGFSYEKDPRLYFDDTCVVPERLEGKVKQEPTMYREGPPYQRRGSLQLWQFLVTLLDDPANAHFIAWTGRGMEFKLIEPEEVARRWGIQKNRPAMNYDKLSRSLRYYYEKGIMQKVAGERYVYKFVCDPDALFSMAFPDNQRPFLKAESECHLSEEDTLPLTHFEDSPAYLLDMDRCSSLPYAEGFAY
Chain of ELF1 (P32519 whole entry): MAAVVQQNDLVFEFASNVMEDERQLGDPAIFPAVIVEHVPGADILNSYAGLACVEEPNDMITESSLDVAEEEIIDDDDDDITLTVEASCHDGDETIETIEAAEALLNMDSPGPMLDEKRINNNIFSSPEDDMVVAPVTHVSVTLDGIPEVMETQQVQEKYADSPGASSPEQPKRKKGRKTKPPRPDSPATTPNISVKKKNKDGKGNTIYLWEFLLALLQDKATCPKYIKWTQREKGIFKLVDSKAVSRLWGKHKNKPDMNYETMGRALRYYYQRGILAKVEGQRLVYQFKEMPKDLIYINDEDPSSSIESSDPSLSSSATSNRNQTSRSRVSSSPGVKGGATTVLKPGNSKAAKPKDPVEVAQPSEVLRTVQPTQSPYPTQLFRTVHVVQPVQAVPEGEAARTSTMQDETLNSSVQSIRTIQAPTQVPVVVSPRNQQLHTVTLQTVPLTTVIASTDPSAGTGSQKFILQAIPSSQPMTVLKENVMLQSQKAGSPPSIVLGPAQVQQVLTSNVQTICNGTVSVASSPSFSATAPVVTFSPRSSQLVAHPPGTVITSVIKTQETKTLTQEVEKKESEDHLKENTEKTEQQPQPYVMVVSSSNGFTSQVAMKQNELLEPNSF
Chain of ETV1 (P50549 whole entry): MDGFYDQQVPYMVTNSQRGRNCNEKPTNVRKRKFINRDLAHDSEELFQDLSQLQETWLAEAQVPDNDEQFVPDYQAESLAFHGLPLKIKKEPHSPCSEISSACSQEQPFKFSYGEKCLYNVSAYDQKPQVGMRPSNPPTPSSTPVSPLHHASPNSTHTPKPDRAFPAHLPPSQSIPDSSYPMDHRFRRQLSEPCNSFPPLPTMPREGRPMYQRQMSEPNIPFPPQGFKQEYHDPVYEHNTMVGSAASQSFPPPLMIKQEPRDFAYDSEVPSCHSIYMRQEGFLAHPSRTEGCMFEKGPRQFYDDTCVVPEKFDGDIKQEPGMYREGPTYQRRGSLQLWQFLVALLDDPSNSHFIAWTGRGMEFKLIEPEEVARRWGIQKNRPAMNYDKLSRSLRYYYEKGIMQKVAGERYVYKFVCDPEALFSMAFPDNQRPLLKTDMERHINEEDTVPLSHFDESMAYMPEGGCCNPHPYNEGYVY

Sequence: GTACTT
- binding signal [1]: 1.92 fold enrichment (6-mer frequency, TF over GST control)
- binding signal [2]: 2.32 fold enrichment (6-mer frequency, TF over GST control)
- binding signal [3]: 1.81 fold enrichment (6-mer frequency, TF over GST control)
- binding signal [4]: 1.88 fold enrichment (6-mer frequency, TF over GST control)
- binding signal [5]: 1.9 fold enrichment (6-mer frequency, TF over GST control)
- binding signal [6]: 1.96 fold enrichment (6-mer frequency, TF over GST control)
- binding signal [7]: 1.94 fold enrichment (6-mer frequency, TF over GST control)
- binding signal [8]: 1.78 fold enrichment (6-mer frequency, TF over GST control)
- binding signal [9]: 2.51 fold enrichment (6-mer frequency, TF over GST control)
- binding signal [10]: 2.21 fold enrichment (6-mer frequency, TF over GST control)
- binding signal [11]: 1.95 fold enrichment (6-mer frequency, TF over GST control)
- binding signal [12]: 1.35 fold enrichment (6-mer frequency, TF over GST control)
- binding signal [13]: 1.86 fold enrichment (6-mer frequency, TF over GST control)
- binding signal [14]: 1.86 fold enrichment (6-mer frequency, TF over GST control)
- binding signal [15]: 1.78 fold enrichment (6-mer frequency, TF over GST control)
- binding signal [16]: 1.88 fold enrichment (6-mer frequency, TF over GST control)
- binding signal [17]: 2.04 fold enrichment (6-mer frequency, TF over GST control)
- binding signal [18]: 1.6 fold enrichment (6-mer frequency, TF over GST control)
- binding signal [19]: 2.05 fold enrichment (6-mer frequency, TF over GST control)
